Results reported in PubChem BioAssay (Tox21).
Where “and” joins values, the source holds several entries; their conditions need not be identical. Equal values may be shown once. Records with an inconclusive call do not appear. Where a structure was tested more than once in an assay, its records may differ in their call. Calls of active or inactive are those of the source. Unless noted, calls follow the shape of the full dose curve.

What was measured:
[1] = Nuclear factor erythroid 2-related factor 2/antioxidant responsive element (Nrf2/ARE) small molecule agonists: luciferase reporter gene qHTS assay in human keratinocytes (AID 1919969); also: nearly all actives have a fitted effect of over 35% in size; also: potency is read from the fitted curve at half-maximal effect
[2] = molecular target: Gonadotropin-releasing hormone receptor (Homo sapiens) (UniProt P30968); assay: Human gonadotropin-releasing hormone receptor (GnRHR) small molecule agonists, calcium flux assay in GnRHR-HEK293 cells (AID 1920063); also: nearly all actives have a fitted effect of over 35% in size
Gonadotropin-releasing hormone receptor (Homo sapiens), sequence (P30968 whole entry, looked up): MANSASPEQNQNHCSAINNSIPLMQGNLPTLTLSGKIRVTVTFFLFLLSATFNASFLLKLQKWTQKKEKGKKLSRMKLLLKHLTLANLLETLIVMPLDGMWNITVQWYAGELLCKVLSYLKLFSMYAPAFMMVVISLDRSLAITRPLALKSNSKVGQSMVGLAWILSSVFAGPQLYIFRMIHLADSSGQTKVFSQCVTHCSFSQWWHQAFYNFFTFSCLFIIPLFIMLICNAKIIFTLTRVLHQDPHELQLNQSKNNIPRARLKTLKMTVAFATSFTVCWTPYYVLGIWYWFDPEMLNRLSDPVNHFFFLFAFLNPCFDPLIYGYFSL
Procedure, shortened: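 Compounds dissolved in DMSO are pin-transferred onto dye-loaded GnRHR-HEK293 cells, which were seeded 18 h before at 37 C/5% CO2. Calcium signal is read as fluorescence intensity at 1 s intervals for 3 min.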

[3] = molecular target: KiSS-1 receptor (Homo sapiens) (UniProt Q969F8); assay: Human kisspeptin (KISS1R) small molecule agonists, calcium flux assay in KISS1R-HEK293 cells (AID 1920064; active = well fitted activation curve with a large enough effect in the repeat runs)
KiSS-1 receptor (Homo sapiens), sequence (Q969F8 whole entry, looked up): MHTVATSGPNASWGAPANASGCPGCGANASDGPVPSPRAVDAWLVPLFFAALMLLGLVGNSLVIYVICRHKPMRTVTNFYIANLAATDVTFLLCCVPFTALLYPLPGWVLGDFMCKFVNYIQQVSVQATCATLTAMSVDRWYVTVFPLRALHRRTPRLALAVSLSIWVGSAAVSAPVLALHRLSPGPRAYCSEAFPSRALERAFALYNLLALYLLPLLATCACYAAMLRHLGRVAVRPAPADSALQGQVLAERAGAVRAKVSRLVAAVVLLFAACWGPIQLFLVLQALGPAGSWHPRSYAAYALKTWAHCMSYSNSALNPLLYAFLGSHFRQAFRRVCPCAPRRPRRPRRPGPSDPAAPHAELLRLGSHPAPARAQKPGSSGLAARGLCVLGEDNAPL
Procedure, shortened: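 Cell line: HEK293, stable human KISS1R. Dye loading 1 h at 37 C after 18 h culture. Read: kinetic fluorescence, 480/540 nm, 3 min at 1 s intervals.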

[4] = G protein-coupled receptor (GPCR) small molecule agonists, calcium flux assay: HEK293 wild type cell line counter screen (AID 1920065)
Procedure, shortened: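 Tox21 10K compounds, 15 concentrations each in triplicate, pin-transferred in DMSO onto dye-loaded cells; kinetic read at 480/540 nm for 3 min, 1 s intervals.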

[5] = p53 small molecule agonists, cell-based qHTS assay with human liver microsomes (AID 1963577);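 also: p53 response element beta-lactamase reporter cells with liver microsomes plus NADPH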
Procedure, shortened: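 With metabolic activation: human liver microsomes (0.5 mg/mL final) plus NADPH (0.5 mg/mL final) added alongside compounds to p53RE-bla cells; 16 h 37 C exposure; beta-lactamase read by LiveBLAzer fluorescence.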

[6] = p53 small molecule agonists, cell-based qHTS assay with rat liver microsomes (AID 1963578)
Procedure, shortened: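 Metabolic activation by rat liver microsomes and NADPH, each 0.5 mg/mL final, added right after compounds to p53RE-bla reporter cells (4,000/well, plated 5 h earlier). 16 h at 37 C, then LiveBLAzer substrate for 2 h at room temperature in the dark; fluorescence read-out.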

[7] = p53 small molecule agonists, cell-based qHTS assay with human liver microsomes: qHTS cell viability counter screen (AID 1963579); also: nearly all actives have a fitted effect of over 45% in size; also: potency is read from the fitted curve at half-maximal effect
Procedure, shortened: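 Metabolic activation used human liver microsomes and NADPH, both 0.5 mg/mL final, over 16 hours at 37 C on p53RE-bla cells (4,000/well). Cytotoxicity measured by CellTiter-Glo luminescence, 30 min at room temperature.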

[8] = p53 small molecule agonists, cell-based qHTS assay with rat liver microsomes: qHTS cell viability counter screen (AID 1963580); also: nearly all actives have a fitted effect of over 45% in size
Procedure, shortened: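 Rat liver microsome (0.5 mg/mL final) and NADPH (0.5 mg/mL final) co-incubation with compounds for 16 h at 37 C on HCT-116 p53RE-bla cells; cytotoxicity taken from intracellular ATP luminescence.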

[9] = p53 small molecule agonists, cell-based qHTS assay: qHTS cell viability counter screen (AID 1963581); also: nearly all actives have a fitted effect of over 45% in size; also: potency is read from the fitted curve at half-maximal effect
Procedure, shortened: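 ATP content measured by luminescence in HCT-116 p53RE-bla cells treated 16 h at 37 C, same wells as the reporter screen.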

[10] = p53 small molecule agonists, cell-based qHTS assay (AID 1963582; active = well fitted activation curve with a large enough effect in the signal ratio in the repeat runs, not every such curve was filed as active; the % refers to the signal ratio)
Procedure, shortened: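 16 h compound exposure (37 C) of p53 response element–bla cells, preceded by 5 h recovery at 37 C/5% CO2; read-out via LiveBLAzer B/G FRET substrate, 2 h RT, fluorescence intensity.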

[11] = molecular target: 5-hydroxytryptamine receptor 2A (Homo sapiens) (UniProt P28223); assay: 5-hydroxytryptamine receptor 2A (HTR2A) small molecule antagonists, cell-based qHTS assay (AID 1963586); also: nearly all actives have a fitted effect of over 45% in size
5-hydroxytryptamine receptor 2A (Homo sapiens), sequence (P28223 whole entry, looked up): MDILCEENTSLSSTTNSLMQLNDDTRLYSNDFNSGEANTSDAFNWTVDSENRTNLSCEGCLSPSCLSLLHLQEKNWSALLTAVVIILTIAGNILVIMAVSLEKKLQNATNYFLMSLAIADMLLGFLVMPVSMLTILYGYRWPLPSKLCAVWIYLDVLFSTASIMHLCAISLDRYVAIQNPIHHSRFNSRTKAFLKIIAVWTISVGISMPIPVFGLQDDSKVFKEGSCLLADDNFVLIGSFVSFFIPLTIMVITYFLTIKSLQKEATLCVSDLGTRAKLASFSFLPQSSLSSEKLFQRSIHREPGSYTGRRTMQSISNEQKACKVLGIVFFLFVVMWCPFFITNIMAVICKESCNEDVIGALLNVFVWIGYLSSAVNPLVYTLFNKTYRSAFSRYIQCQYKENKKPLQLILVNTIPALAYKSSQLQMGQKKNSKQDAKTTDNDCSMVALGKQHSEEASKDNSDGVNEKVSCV
Procedure, shortened: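 CHO cells stably expressing human HTR2A were plated for 18 h at 37 C, then loaded with calcium dye for 1 h. Compounds were preincubated 5 min at room temperature before DOI (4 nM solution) was added. Kinetic fluorescence was read for 3 min.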

[12] = molecular target: 5-hydroxytryptamine receptor 2A (Homo sapiens) (UniProt P28223); assay: 5-hydroxytryptamine receptor 2A (HTR2A) small molecule agonists, cell-based qHTS assay (AID 1963587); also: nearly all actives have a fitted effect of over 30% in size; also: potency is read from the fitted curve at half-maximal effect
Procedure, shortened: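 Kinetic calcium-flux fluorescence (2 min, 1 sec intervals) after compound addition in agonist mode. HTR2A-CHO cells were cultured 18 h, then dye-loaded 1 h at 37 C.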

[13] = molecular target: Muscarinic acetylcholine receptor M1 (Homo sapiens) (UniProt P11229); assay: Cholinergic receptor muscarinic 1 (CHRM1) small molecule antagonists, cell-based qHTS assay (AID 1963588); also: nearly all actives have a fitted effect of over 40% in size
Muscarinic acetylcholine receptor M1 (Homo sapiens), sequence (P11229 whole entry, looked up): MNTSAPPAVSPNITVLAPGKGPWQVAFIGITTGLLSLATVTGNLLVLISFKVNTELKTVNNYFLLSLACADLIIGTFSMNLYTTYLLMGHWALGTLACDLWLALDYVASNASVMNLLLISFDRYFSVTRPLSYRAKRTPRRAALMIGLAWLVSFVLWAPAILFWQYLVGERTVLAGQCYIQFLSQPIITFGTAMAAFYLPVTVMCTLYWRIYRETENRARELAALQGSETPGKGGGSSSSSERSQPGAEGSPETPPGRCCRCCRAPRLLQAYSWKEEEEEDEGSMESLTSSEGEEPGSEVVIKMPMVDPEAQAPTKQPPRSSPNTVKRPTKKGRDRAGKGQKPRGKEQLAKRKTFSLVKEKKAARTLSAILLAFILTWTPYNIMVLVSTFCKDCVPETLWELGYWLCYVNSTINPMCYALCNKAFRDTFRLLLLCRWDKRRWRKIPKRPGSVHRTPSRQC
Procedure, shortened: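 Compounds were tested at 15 concentrations in three independent runs. Dye-loaded CHRM1-CHO cells were exposed 5 min at room temperature before stimulation by acetylcholine added at 50nM. Intracellular calcium was read kinetically on FDSS for 3 min.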

[14] = molecular target: Muscarinic acetylcholine receptor M1 (Homo sapiens) (UniProt P11229); assay: Cholinergic receptor muscarinic 1 (CHRM1) small molecule agonists, cell-based qHTS assay (AID 1963589); also: nearly all actives have a fitted effect of over 35% in size
Procedure, shortened: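 Homogeneous fluorescence calcium flux, agonist mode. Human M1-expressing CHO cells; compound dosed at 15 concentrations, three independent runs; signal sampled every 1 sec.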

[15] = cAMP Responsive Elements (CRE) small molecule agonists, cell-based qHTS assay (AID 1963590)
Procedure, shortened: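 HEK 293T cells stably bearing CRE-bla were plated at 2,000 cells per well and rested 18 h. Compounds, positive controls or DMSO were added for 3 h at 37 C. LiveBLAzer B/G substrate was then loaded for 2 h at room temperature.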

[16] = cAMP Responsive Elements (CRE) small molecule antagonists, cell-based qHTS assay (AID 1963591; active = well fitted inhibition curve with a large enough effect in the signal ratio in the repeat runs, not every such curve was filed as active; the % refers to the signal ratio)
Procedure, shortened: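 First, CRE-bla HEK293T cells settled 18 h at 37 C. Next, compound and 0.25 uM final NKH477 were applied for 3 h. Last, LiveBLAzer B/G substrate was loaded for 2 h at room temperature.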

[17] = molecular target: Beta-2 adrenergic receptor (Homo sapiens) (UniProt P07550); assay: Adrenergic beta2 receptor (ADRB2) small molecule antagonists, cell-based qHTS assay (AID 1963592); also: series mostly up to about 92 µM; nearly all actives have a fitted effect of over 50% in size
Beta-2 adrenergic receptor (Homo sapiens), sequence (P07550 whole entry, looked up): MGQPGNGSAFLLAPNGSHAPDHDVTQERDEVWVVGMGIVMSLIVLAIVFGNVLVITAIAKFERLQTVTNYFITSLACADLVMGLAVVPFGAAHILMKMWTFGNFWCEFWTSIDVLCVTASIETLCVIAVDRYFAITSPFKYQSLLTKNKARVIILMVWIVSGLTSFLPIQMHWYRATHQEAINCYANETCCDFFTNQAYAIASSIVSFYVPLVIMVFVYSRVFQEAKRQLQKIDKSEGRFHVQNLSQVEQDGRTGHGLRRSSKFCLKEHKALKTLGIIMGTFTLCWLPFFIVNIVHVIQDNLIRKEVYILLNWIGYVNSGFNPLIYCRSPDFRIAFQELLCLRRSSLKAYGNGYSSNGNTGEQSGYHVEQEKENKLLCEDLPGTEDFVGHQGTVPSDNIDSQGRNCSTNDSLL
Procedure, shortened: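 Assay format: CHO-ADRB2 cells, 18-20hr seeding at 37C/5% CO2, then compound plus 1nM isoproterenol agonist mix for 0.5hr RT. Homogeneous time-resolved fluorescence cAMP detection after 1hr, expressed as 665/615 nm ratio.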

[18] = molecular target: D(2) dopamine receptor (Homo sapiens) (UniProt P14416); assay: Dopamine D2 receptor (DRD2) small molecule agonists, cell-based qHTS assay (AID 1963594); also: nearly all actives have a fitted effect of over 35% in size
D(2) dopamine receptor (Homo sapiens), sequence (P14416 whole entry, looked up): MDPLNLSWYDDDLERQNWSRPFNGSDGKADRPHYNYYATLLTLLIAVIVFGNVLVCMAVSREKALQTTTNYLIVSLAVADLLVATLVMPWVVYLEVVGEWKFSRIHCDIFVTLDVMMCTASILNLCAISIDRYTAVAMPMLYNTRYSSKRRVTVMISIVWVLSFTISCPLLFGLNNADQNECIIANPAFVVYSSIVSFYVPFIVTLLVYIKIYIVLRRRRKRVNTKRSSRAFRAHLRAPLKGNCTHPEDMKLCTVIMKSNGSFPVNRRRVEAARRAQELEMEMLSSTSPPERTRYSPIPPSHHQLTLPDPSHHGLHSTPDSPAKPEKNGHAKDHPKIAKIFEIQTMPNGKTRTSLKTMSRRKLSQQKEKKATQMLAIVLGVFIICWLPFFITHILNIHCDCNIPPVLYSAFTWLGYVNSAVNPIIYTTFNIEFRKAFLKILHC
Procedure, shortened: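 cAMP accumulation in DRD2-HEK293 cells measured by HTRF after 1 h detection; compounds added 10 min before NKH477 (200nM […]) forskolin-analogue stimulation, 30 min at room temperature, with Ro20-1724 present at 0.1 mM final.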

[19] = molecular target: D(2) dopamine receptor (Homo sapiens) (UniProt P14416); assay: Dopamine D2 receptor (DRD2) small molecule antagonists, cell-based qHTS assay (AID 1963595; active = well fitted inhibition curve with a large enough effect in the signal ratio in the repeat runs, with a control signal flat; the % refers to the signal ratio)
Procedure, shortened: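 Human DRD2 antagonist qHTS measuring cAMP by HTRF. The cells are exposed to compound for 10 min, then to NKH477 (200 nM) and quinpirole (12 nM) for 30 min at RT, with Ro20-1724 (0.1 mM) present throughout.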

[20] = molecular target: Beta-2 adrenergic receptor (Homo sapiens) (UniProt P07550); assay: Adrenergic beta2 receptor (ADRB2) small molecule agonists, cell-based qHTS assay (AID 1963593);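 also: CHO cells stably overexpressing human ADRB2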
Procedure, shortened: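 CHO cells stably over-expressing ADRB2 were plated overnight at 37C, then dosed with compounds plus a stimulation mix containing 100uM IBMX and 25uM Ro-20-1724 for 0.5hr at room temperature. cAMP was measured by HTRF competition, 1hr.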

Measured: Potency

CC1(C)C(C(=O)OC(C#N)c2cccc(Oc3ccccc3)c2)C1(C)C (stereo unspecified)
39.2 µM (active) and inactive: [12]
inactive: [1] | [2] | [3] | [4] | [5] | [6] | [7] | [8] | [9] | [10] | [11] | [13] | [14] | [15] | [16] | [17] | [18] | [19]

Brc1ccc(Oc2ccc(Br)cc2Br)c(Br)c1
active: [1] 6.12 µM
inactive: [2] | [3] | [4] | [5] | [6] | [7] | [8] | [9] | [10] | [11] | [12] | [13] | [14] | [16] | [17] | [20] | [18] | [19]

COc1ccc(-c2ccccc2)cc1NNC(=O)OC(C)C
inactive: [1] | [2] | [3] | [4] | [5] | [6] | [7] | [8] | [9] | [10] | [11] | [12] | [13] | [14] | [17] | [20] | [19]

O=C(N[C@H](c1ccccc1)[C@@H]1CN2CCC1CC2)c1c(Cl)ccc(C(F)(F)F)c1Cl
inactive: [1] | [2] | [3] | [4] | [5] | [6] | [7] | [8] | [9] | [10] | [11] | [12] | [14] | [17] | [19]

CC(Cc1ccccc1)NCCn1cnc2c1c(=O)n(C)c(=O)n2C (stereo unspecified)
inactive: [1] | [2] | [3] | [4] | [5] | [6] | [7] | [8] | [10] | [11] | [12] | [14] | [15] | [16] | [17] | [20] | [18] | [19]

CN[C@@H](C)[C@H](O)c1ccccc1
inactive: [1] | [2] | [3] | [4] | [5] | [7] | [8] | [9] | [10] | [12] | [13] | [14] | [16] | [17] | [18] | [19]

CC(C)N1C(=O)N(c2ccccc2)CSC1=NC(C)(C)C
inactive: [1] | [2] | [3] | [4] | [5] | [7] | [8] | [9] | [11] | [12] | [13] | [14] | [17] | [20] | [18] | [19]

CCCOCC(=Nc1ccc(Cl)cc1C(F)(F)F)n1ccnc1
active: [1] 27.3 µM
inactive: [2] | [3] | [4] | [5] | [6] | [17] | [20]

O=S1OC[C@@H]2[C@H](CO1)[C@]1(Cl)C(Cl)=C(Cl)[C@@]2(Cl)C1(Cl)Cl (stereo partly specified)
active: [1] 24.3 µM
inactive: [2] | [3] | [4] | [5] | [6] | [8] | [9] | [11] | [12] | [13] | [14] | [17] | [18]

CCS(=O)(=O)C(C)(C)S(=O)(=O)CC
inactive: [1] | [2] | [3] | [4] | [5] | [6] | [7] | [9] | [10] | [11] | [12] | [14] | [15] | [16] | [19]

C[C@H]1O[C@@H](O[C@H]2[C@@H](O)C[C@H](O[C@H]3[C@@H](O)C[C@H](O[C@H]4CC[C@@]5(C)[C@H](CC[C@@H]6[C@@H]5CC[C@]5(C)[C@@H](C7=CC(=O)OC7)CC[C@]65O)C4)O[C@@H]3C)O[C@@H]2C)C[C@H](O)[C@@H]1O
inactive: [2] | [3] | [4] | [5] | [6] | [17] | [20] | [18] | [19]
active: [1] 61.5 nM and 119 nM | [9] 81.9 nM and 79.3 nM
46.1 nM (active) and inactive: [7]

C=C(C)CN(CC)c1c([N+](=O)[O-])cc(C(F)(F)F)cc1[N+](=O)[O-]
inactive: [2] | [3] | [4] | [5] | [7] | [8] | [9] | [10] | [11] | [12] | [13] | [14] | [15] | [16] | [18] | [19]
active: [1] 54.5 µM
